Reference: PubChem BioAssay AID1159580 (chemical genetic matrix, 2015)
Values joined by “and” are separate entries in the source; they are usually repeats but may differ in a detail not shown here. Identical values can stand only once. Screen size: about 5,500 compounds; about 2,000 (36%) were called active. Inconclusive results (about 18%) are left out. Cut-off read from the data, not from the text of the source: active = normalized growth mostly below about 0.91 (no sharp cut-off); inconclusive = no clear call, values can overlap the other calls; inactive = mostly above about 0.92. The list shows a part of the results.

Test: chemical genetic growth profiling, strain panel (AID 1159580);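 note: tested at 20 µM; growth read once vehicle control cultures reached saturation at 30 °C; 1 = growth at the plate median or of vehicle wells; lower values mean less growth of the strain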
Conditions: S. cerevisiae deletion strains, growth OD

Measured: normalized growth

CCC(=O)O[C@H]1CCC2C3CCc4cc(O)ccc4C3CC[C@@]21C (stereo partly drawn)
active: locus YAL013W, strain DEP1, stronger effect = lower value 0.7 | locus YDL074C, strain BRE1, stronger effect = lower value 0.447 | locus YDR159W, strain sac3, stronger effect = lower value 0.596 | locus YDR195W, strain ref2 0.209 | locus YDR392W, strain spt3, stronger effect = lower value 0.531 | locus YER155C, strain BEM2, stronger effect = lower value 0.295 | locus YGR229C, strain SMI1, stronger effect = lower value 0.584 | locus YHR079C, strain IRE1, stronger effect = lower value 0.538 | locus YJL095W, strain BCK1, stronger effect = lower value 0.756 and 0.227 | locus YJL129C, strain trk1, stronger effect = lower value 0.814 | locus YJL164C, strain tpk1, stronger effect = lower value 0.904
0.968 (inactive) and 0.298 (active): locus YHR030C, strain SLT2, stronger effect = lower value
inactive: locus YAL021C, strain ccr4, stronger effect = lower value 0.97 | locus YAL026C, strain drs2, stronger effect = lower value 1 | locus YAL030W, strain snc1, stronger effect = lower value 0.988 | locus YBL061C, strain skt5, stronger effect = lower value 0.98 | locus YBR009C, strain hhf1, stronger effect = lower value 0.957 | locus YBR021W, strain FUR4, stronger effect = lower value 0.908 | locus YBR023C, strain chs3, stronger effect = lower value 0.981 | locus YBR171W, strain sec66, stronger effect = lower value 0.997 | locus YBR229C, strain ROT2, stronger effect = lower value 0.999 | locus YBR231C, strain swc5, stronger effect = lower value 0.974 | locus YBR279W, strain paf1, stronger effect = lower value 1 | locus YCL011C, strain gbp2, stronger effect = lower value 0.962 | locus YCL016C, strain dcc1, stronger effect = lower value 0.992 | locus YCL029C, strain bik1, stronger effect = lower value 0.994 | locus YCL061C, strain MRC1, stronger effect = lower value 0.991 | locus YCL069W, strain vba3, stronger effect = lower value 0.997 | locus YCR088W, strain abp1, stronger effect = lower value 0.991 | locus YDL005C, strain med2, stronger effect = lower value 0.966 | locus YDL035C, strain GPR1, stronger effect = lower value 0.975 | locus YDL040C, strain nat1, stronger effect = lower value 1 | locus YDL101C, strain DUN1, stronger effect = lower value 0.951 | locus YDL134C, strain PPH21, stronger effect = lower value 0.956 | locus YDL185W, strain tfp1, stronger effect = lower value 1.01 | locus YDL192W, strain arf1, stronger effect = lower value 1.01 | locus YDR001C, strain nth1, stronger effect = lower value 0.994 | locus YDR069C, strain doa4, stronger effect = lower value 0.97 | locus YDR101C, strain arx1, stronger effect = lower value 0.986 | locus YDR137W, strain rgp1, stronger effect = lower value 0.854 | locus YDR150W, strain NUM1, stronger effect = lower value 1 | locus YDR162C, strain NBP2, stronger effect = lower value 0.993 | locus YDR297W, strain sur2, stronger effect = lower value 0.989 | locus YDR318W, strain mcm21, stronger effect = lower value 1 | locus YDR334W, strain swr1, stronger effect = lower value 0.962 | locus YDR335W, strain msn5, stronger effect = lower value 0.99 | locus YDR388W, stronger effect = lower value 0.987 | locus YDR502C, strain sam2, stronger effect = lower value 0.997 | locus YEL003W, strain gim4, stronger effect = lower value 0.984 | locus YEL037C, strain rad23, stronger effect = lower value 0.995 | locus YEL061C, strain CIN8 (second series), stronger effect = lower value 0.969 | locus YEL061C, strain CIN8, stronger effect = lower value 0.999 | locus YER015W, strain faa2, stronger effect = lower value 0.988 | locus YER016W, strain bim1, stronger effect = lower value 0.996 | locus YER110C, stronger effect = lower value 1.02 | locus YER111C, strain swi4, stronger effect = lower value 0.974 | locus YER155C, strain BEM2 (second series), stronger effect = lower value 0.988 | locus YER167W, strain BCK2, stronger effect = lower value 0.933 | locus YFR010W, strain ubp6, stronger effect = lower value 0.956 | locus YGL078C, strain dbp3, stronger effect = lower value 1.01 | locus YGL086W, strain mad1, stronger effect = lower value 0.985 | locus YGL167C, strain pmr1, stronger effect = lower value 0.98 | locus YGL173C, strain kem1, stronger effect = lower value 0.986 | locus YGL227W, strain vid30, stronger effect = lower value 0.976 | locus YGL240W, strain doc1, stronger effect = lower value 0.972 | locus YGL248W, strain PDE1, stronger effect = lower value 0.961 | locus YGL253W, strain hxk2, stronger effect = lower value 1 | locus YGR135W, strain pre9, stronger effect = lower value 1.01 | locus YGR252W, strain gcn5, stronger effect = lower value 0.973 | locus YHR013C, strain ard1, stronger effect = lower value 0.885 | locus YHR027C, strain rpn1, stronger effect = lower value 0.992 | locus YHR079C, strain IRE1 (second series), stronger effect = lower value 1.01 | locus YHR094C, strain hxt1, stronger effect = lower value 0.997 | locus YHR129C, strain ARP1, stronger effect = lower value 0.932 | locus YHR142W, strain chs7, stronger effect = lower value 0.931 | locus YHR200W, strain rpn10, stronger effect = lower value 1.01 | locus YIL066C, strain RNR3, stronger effect = lower value 0.927 | locus YIL073C, strain SPO22, stronger effect = lower value 0.781 | locus YIL125W, strain kgd1, stronger effect = lower value 1 | locus YIR030C, strain dcg1, stronger effect = lower value 1 | locus YJL092W, strain hpr5, stronger effect = lower value 0.984 | locus YJL095W, strain BCK1 (second series), stronger effect = lower value 0.996 | locus YJL115W, strain asf1, stronger effect = lower value 0.988 | locus YJL134W, strain LCB3, stronger effect = lower value 0.993 | locus YJL154C, strain vps35, stronger effect = lower value 0.995 | locus YJL166W, strain qcr8, stronger effect = lower value 0.989 | locus YJL168C, strain set2, stronger effect = lower value 1 | locus YJL187C, strain SWE1 (second series), stronger effect = lower value 0.925
